Here are results for 69 molecules from ChEMBL document CHEMBL3988442, “University of Dundee, Small-Polar-MMV Screening Library” (2021).

The structures appear in SMILES notation. Hit rate of the full screen: of about 53,000 compounds, about 900 (1.7%) showed an effect of 50% or more. The sample holds strong results, similar compounds and a random draw of the others, so the mix is not that of the screen.

In this experiment the test system is Mycobacterium tuberculosis. The experiment in a line: Cornell - Phenotypic assay to identify agents that inhibit growth of Mycobacterium tuberculosis. The arrangement: scale not given: direction of the effect not stated beside the values. In kind it is functional. The settings on record: 10 mM as filed; unlikely as a test dose.
On to `Cc1cnc(C(=O)N2CCC3(CCN3Cc3ccc(F)cc3)C2)cn1.O=C(O)C(F)(F)F` (centres undefined), for which the “Percent Effect” value was found to be -0.7224%.

`CN(C)c1nc2c(c(N3CCc4ccccc4C3)n1)CCNC2`: the “Percent Effect” value came to 60.07%.

Regarding `CCc1ccc(N2CCC(NS(=O)(=O)N(CC)CC)CC2)cc1`, the “Percent Effect” value is recorded as 14.08%.

Turning to `Cc1cn2c(n1)CCC(NC(=O)CNS(C)(=O)=O)C2` (centres undefined), the “Percent Effect” value is -12.28%.

For the molecule `O=c1c(S(=O)(=O)N2CCCCC2)cccn1Cc1ccccc1Cl`, the “Percent Effect” value is 9.959%.

Take `CCS(=O)(=O)Nc1ccn(Cc2ccc(F)cc2Cl)n1`: the “Percent Effect” value worked out at 28.06%.

Take `Cc1cc(C)n(-c2cncc(NCCNC(=O)C(C)C)n2)n1`: the “Percent Effect” value is given as 10.14%.

With `Cc1cc(C)nc(Nc2nccnc2C2CCCN(C(CO)CO)C2)n1` (centres undefined), the “Percent Effect” value is 36.66%.

On to `CCc1cc(NC2CCOCC2)n2nc(C)c(C)c2n1`, for which the “Percent Effect” value came to 14.02%.

Regarding `O=C(Nc1ccccc1-c1cccs1)N1CCN(CC(F)F)CC1`, the “Percent Effect” value is -4.883%.

In the case of `Cc1ccc(NC(=O)CNc2cccc3c2CCCC3)c(Br)c1`, the “Percent Effect” value stood at 51.04%.

On to `O=C(NCCNC(=O)c1scnc1Cl)c1cccs1`, for which the “Percent Effect” value came to -53.65%.

For `CCc1nc(C(=O)N(CC)CC(=O)N(C)C)nn1-c1ccccc1Cl`, the “Percent Effect” value came out at 10.69%.

In the case of `COc1cccc(OC)c1CN1CC(=O)N(c2ccc(C)cc2)CC1C` (centres undefined), the “Percent Effect” value is 67.79%.

As to `Cc1ncc(CN2CCC(c3nc(O)cc(-c4ccsc4)n3)CC2)cn1`, the “Percent Effect” value amounted to 21.36%.

Consider `CCC(CN1CCCC1)n1cncc1-c1cnn(Cc2ccccc2)c1.Cl` (centres undefined), for which the “Percent Effect” value was 36.43%.

Regarding `COc1ccc(OC)c(C2CC(=O)Nc3nc(N4CCOCC4)sc32)c1` (centres undefined), the “Percent Effect” value is reported as 77.37%.

In the case of `Cc1cnn(C2CCCN(C(=O)CCCc3ccccn3)C2)c1` (centres undefined), the “Percent Effect” value is on record as 2.711%.

Turning to `CC(C)c1noc(CCC(=O)Nc2cc(F)ccc2F)n1`, the “Percent Effect” value is reported as -35.92%.

Take `CC(=O)NCCN1CCC(c2cccs2)CC1`: the “Percent Effect” value was determined as 5.988%.

For the molecule `CC(=O)c1ccc(N2CCN(C(=O)c3cc(C(C)C)nn3C)CC2)cc1`, the “Percent Effect” value is on record as 16.14%.

As to `Cc1nnc(C(C)N2CCCN(Cc3ccc(F)cc3)CC2)o1` (centres undefined), the “Percent Effect” value was found to be 8.155%.

As for `Cc1nc(C)n(CC2CCCCN2CC(=O)NCc2ccccn2)n1` (centres undefined), the “Percent Effect” value is on record as 18.51%.

Take `O=S(=O)(Nc1cnc(N2CCOCC2)nc1)c1ccc(Cl)cc1`: the “Percent Effect” value was -17.06%.

As for `CS(=O)(=O)NCC1CCCN(C(=O)Nc2ccccc2N2CCCC2)C1` (centres undefined), the “Percent Effect” value came to 12.25%.

As to `C[C@@H]1CN(c2nc3c(cc2C(N)=O)CCC3)CC[C@@]1(O)C1CCC1`, the “Percent Effect” value is on record as 6.158%.

On to `CC(=O)N1CCC(C(=O)NC2CCc3nccn3C2)CC1` (centres undefined), for which the “Percent Effect” value is recorded as -4.558%.

For `Cc1nc(N2CCCC2)nc2c1CCN(Cc1ccco1)CC2.O=C(O)C(F)(F)F`, the “Percent Effect” value is listed as 96.95%.

In the case of `Fc1ccc(C2(CNC3=NCCN3)CCCC2)cc1.I`, the “Percent Effect” value is recorded as 20.05%.

Turning to `CC(NC(=O)NCCNc1ccccn1)c1cccs1` (centres undefined), the “Percent Effect” value is -14.12%.

On to `COCC1CN(Cc2ccc(OC)cc2)Cc2nn(C)cc21.O=C(O)C(F)(F)F` (centres undefined), for which the “Percent Effect” value was found to be 102.7%.

For the molecule `COc1cccc(-c2nc(C)c(C(=O)N[C@H](CO)CCSC)s2)c1`, the “Percent Effect” value amounted to 3.237%.

As for `N#CCCCOc1cccnc1NC(=O)CC1CCCCC1`, the “Percent Effect” value is -14.31%.

As to `CCNC(=O)c1ccoc1CN1c2ccccc2CC1C` (centres undefined), the “Percent Effect” value is 70.88%.

Consider `CC(NC(=O)Cc1ccccc1F)C(=O)N1CCS(=O)(=O)CC1` (centres undefined), for which the “Percent Effect” value is recorded as 19.17%.

With `O=C(Nc1ccccn1)NC(CCCO)c1ccccc1` (centres undefined), the “Percent Effect” value is -24.69%.

For `Cc1ccc(N2CCCC3(COCCN(c4nccs4)C3)C2)nn1.O=C(O)C(F)(F)F.O=C(O)C(F)(F)F` (centres undefined), the “Percent Effect” value was found to be 20.96%.

For `CC1Cc2ccccc2N1Cc1occc1C(=O)O` (centres undefined), the “Percent Effect” value was determined as -3.286%.

For the molecule `Cc1nonc1OCCNC(=O)COc1ccc(F)cc1F`, the “Percent Effect” value is recorded as 26.66%.

For the molecule `CCC1C(=O)NCCN1c1nccc(C)n1` (centres undefined), the “Percent Effect” value was -0.2663%.

`Cc1cn2c(n1)CCC(NC(=O)Cn1cncn1)C2` (centres undefined): the “Percent Effect” value was -12.63%.

In the case of `CCC(C)(C)n1nnnc1C(c1cccs1)N1CCc2ccccc21` (centres undefined), the “Percent Effect” value came to 26.96%.

In the case of `Cc1nc(N)ncc1C(=O)N1CCCC1(C)C(=O)N(C)C` (centres undefined), the “Percent Effect” value is recorded as 14.34%.

Turning to `N#Cc1ccc(S(=O)(=O)Nc2ccccc2C#N)cn1`, the “Percent Effect” value came out at 63.63%.

Take `COC(=O)Cn1nc(-c2ccccc2F)ccc1=O`: the “Percent Effect” value is listed as -14.4%.

On to `Cc1ccccc1CN(C)CC(O)COCc1ccccc1Cl` (centres undefined), for which the “Percent Effect” value is recorded as -1.891%.

As for `Cc1cc(C)c(CNC(=O)NCC(O)c2ccccc2F)c(=O)[nH]1` (centres undefined), the “Percent Effect” value is listed as -14.22%.

As for `NCCc1nc(N(Cc2cncs2)C2CC2)c2ccccc2n1`, the “Percent Effect” value is -19.06%.

Take `Fc1cccc2[nH]c(CN3CCn4c(nnc4C4CC4)C3)nc12`: the “Percent Effect” value amounted to -6.1%.

Consider `CN(C1CCCCC1)S(=O)(=O)N1CCN(Cc2ccco2)CC1`, for which the “Percent Effect” value is reported as 2.513%.

With `Cc1cnn(C2CN(Cc3nc(-c4ccccc4C)no3)C2)c1`, the “Percent Effect” value stood at -13.18%.

`CCCn1cc(-c2cc(-c3cnc(OC)nc3)c(C#N)c(N)n2)c(C)n1`: the “Percent Effect” value was determined as 56.67%.

With `Cc1nc(N2CCOCC2)nc(C)c1NS(=O)(=O)c1ccccc1`, the “Percent Effect” value is 18.03%.

On to `CC(C)N(C(=O)Cn1nc2n(c1=O)CCCCC2)C1CCC1`, for which the “Percent Effect” value is 0.8005%.

Take `CCOc1ccc(Cc2c(O)nc(SC)n(-c3ccccc3)c2=O)cc1`: the “Percent Effect” value was 8.957%.

As to `CS(=O)(=O)N1CCCC(c2nc(-c3ccccc3)c[nH]2)C1` (centres undefined), the “Percent Effect” value was 4.975%.

Take `CCc1ccccc1OC1CN(C(=O)c2ccnc(OC)c2)C1`: the “Percent Effect” value is reported as 66.55%.

In the case of `Cc1nc(-c2cc(C(=O)O)co2)cs1`, the “Percent Effect” value worked out at 58.57%.

As to `Cc1ccc(CN2Cc3c(C(=O)N4CCN(C)CC4)nn(C)c3C2)s1.O=C(O)C(F)(F)F.O=C(O)C(F)(F)F.O=C(O)C(F)(F)F`, the “Percent Effect” value is -2.835%.

Consider `CN(C)CCNC(=O)c1ccn(-c2ccc3ccccn23)n1.O=C(O)C(F)(F)F`, for which the “Percent Effect” value was 12.93%.

Take `Cc1ocnc1CNC(=O)Nc1ccc(N2CCOC(C)C2)cc1` (centres undefined): the “Percent Effect” value is recorded as 104%.

For the molecule `O=C(O)c1csc(S(=O)(=O)Nc2c(F)cccc2-n2cccn2)c1`, the “Percent Effect” value was -80.25%.

`Cc1nn(C)c(C)c1CNC1CCOc2ccccc21` (centres undefined): the “Percent Effect” value is 106.6%.

In the case of `CSCC(CCO)Nc1nc(C(F)F)nc2ccccc12` (centres undefined), the “Percent Effect” value is 41.07%.

Consider `COc1ccc(Cc2c(O)nc(SC)n(-c3ccccc3)c2=O)cc1`, for which the “Percent Effect” value was determined as -12.72%.

Consider `COC[C@@]12CCO[C@@H]1CCN(C(=O)Cc1ccccc1C)C2`, for which the “Percent Effect” value is 7.914%.

In the case of `Cc1nccc(CN2Cc3nccn3CC2c2ccccc2)n1` (centres undefined), the “Percent Effect” value is -4.199%.

With `Cc1cc(NS(=O)(=O)c2ccc(Cl)s2)ccc1-n1cccc1C(=O)O`, the “Percent Effect” value turned out to be 25.94%.

Consider `CNC(=O)[C@@H]1CN(C(=O)COC)C[C@H]1c1ccnc(N2CCCC2)n1`, for which the “Percent Effect” value is on record as 50.96%.
